Source: PubChem BioAssay (NCATS)
Results filed as inconclusive are left out. Calls of active or inactive are those of the source. Unless noted, calls come from the whole dose curve; as a rule, active = well fitted curve in the direction sought with a large enough effect; inconclusive = small, poorly fitted or top-dose-only effect, or another doubt; inactive = no such curve, though single readings can be large; an effect the other way counts as inactive or inconclusive.

Tests used:
[1] = Cell Viability - BJ (AID 421; calls by dose curve;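 note: potency is the fitted concentration of half-maximal effect; cells exposed to compound for 40 hours at 37 °C before readout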); details: BJ fibroblast viability, qHTS
Outline: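 Quantitative HTS: ATP depletion in BJ cells after 40 hr compound exposure in complete culture medium, detected with CellTiter-Glo; AC50 from standard Hill fits.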

[2] = Cell Viability - Jurkat (AID 426;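 active = dose-dependent loss of cell ATP signal giving a full or clear fitted curve, ranked by lower potency value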; note: potency is the fitted concentration of half-maximal effect); details: qHTS
Outline: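 qHTS, 1536-well; Jurkat E6-1, 5000 cells/well, complete medium; cpd 40 hr, 37 °C; CellTiter-Glo 20 min RT; luminescence. AC50 by Hill fit.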

[3] = Cell Viability - Hek293 (AID 427;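 active = compounds whose dose-response curve shows a full or clear partial loss of cell viability, called from curve shape rather than a numeric limit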;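 note: potency is the fitted concentration of half-maximal effect; cells exposed to compound for 40 hours at 37 °C before reading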); details: qHTS
Outline: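 AC50 values derive from Hill-modelled concentration-response of ATP-based luminescence, normalized between DMSO-only and 100 uM tamoxifen controls. Cells were exposed in complete culture medium for 40 hr at 37 °C before detection.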

[4] = Cell Viability - HepG2 (AID 433; calls by dose curve;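 note: potency is the fitted concentration of half-maximal effect; potency for ATP loss meaning cytotoxicity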); details: qHTS
Outline: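 HepG2 cells, 1500 per well, treated 40 hr at 37 °C in complete medium; viability from intracellular ATP by CellTiter-Glo luminescence. Normalized to DMSO and 100 uM tamoxifen; AC50 from Hill fit of qHTS concentration-response.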

[5] = Cell Viability - MRC5 (AID 434; calls by dose curve;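 note: potency is the fitted concentration of half-maximal effect; potency reflects cytotoxicity seen as loss of intracellular ATP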); details: MRC5 lung fibroblast viability, qHTS
Outline: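 qHTS cytotoxicity in human lung fibroblast MRC5 cells; 40 hr treatment, 37 °C; cellular ATP by luciferase luminescence; DMSO = 0%, 100 uM tamoxifen = 100% inhibition; Hill-fit AC50.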

[6] = Cell Viability - SK-N-SH (AID 435; calls by dose curve;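 note: potency is the fitted concentration of half-maximal effect; compound exposure lasted 40 h at 37 °C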); details: SK-N-SH neuroblastoma cell viability qHTS
Outline: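 SK-N-SH neuroblastoma cells (1500/well) treated 40 h at 37 °C in complete medium; viability read as cellular ATP by CellTiter-Glo luminescence. Normalized to DMSO and 100 uM tamoxifen; AC50 from Hill fits of qHTS concentration-response.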

[7] = Cell Viability - N2a (AID 540); details: N2a mouse neuroblastoma cell viability; at 92.2 µM (top of the series);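 note: plate controls were DMSO alone for no effect and tamoxifen control for full effect; nearly all actives have a fitted effect of over 45% in size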
Outline: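 Luminescent ATP signal (CellTiter-Glo, 20 min at room temperature) served as the viability read-out after N2a cells were treated with compounds for 40 hours at 37 °C. Concentration-response data were fitted to the Hill equation for AC50.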

[8] = Cell Viability - HUV-EC-C (AID 542); note: % is set by controls: 0 for no effect and ±100 for the full control effect; nearly all actives have a fitted effect of over 35% in size
Outline: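 qHTS cytotoxicity: HUV-EC-C, 1000 cells/well, 5 hr settle, compound 40 hr 37 °C, CellTiter-Glo, luminescence. AC50 via Hill equation.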

[9] = Cell Viability - H-4-II-E (AID 543); note: % is set by controls: 0 for no effect and ±100 for the full control effect; nearly all actives have a fitted effect of over 35% in size
Outline: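 Luminescent ATP signal (CellTiter-Glo) served as the viability read-out, with cytotoxicity seen as a concentration-dependent ATP drop. Cells were treated for 40 hours in complete medium. AC50 values derive from Hill-equation modelling.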

[10] = Cell Viability - SH-SY5Y (AID 544); details: SH-SY5Y neuroblastoma cell viability; viability change, negative = cytotoxic: at 92.2 µM (top of the series); note: nearly all actives have a fitted effect of over 55% in size
Outline: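 Luminescent ATP read-out (CellTiter-Glo) measures loss of viable SH-SY5Y neuroblastoma cells after 40 hr compound exposure at 37 °C. AC50 values derive from standard Hill modelling of qHTS concentration-response data.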

[11] = Cell Viability - Renal Proximal Tubule (AID 545); details: renal proximal tubule cells viability; at 91.7 µM (top of the series), primary cells of rat origin unless noted; note: nearly all actives have a fitted effect of over 40% in size
Outline: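 Rat renal proximal tubule primary cells, 1000/well, exposed to compounds for 40 hr at 37 °C in complete medium; cellular ATP read by CellTiter-Glo luminescence. AC50 from concentration-response fitted with standard Hill equation.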

[12] = Cell Viability - Mesenchymal (AID 546);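 note: cells exposed to compound for 40 hours before reading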
Outline: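 AC50 values reflect the drop in intracellular ATP in a human kidney mesenchymal line derived from normal glomeruli. Treatment lasts 40 hr at 37 °C in complete medium, and the signal comes from CellTiter-Glo luminescence.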

[13] = Cellular Toxicity (caspase-3) HepG2 (AID 654);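 note: cells exposed to compound for 16 hours before reading; 0% = DMSO alone and 100% = caspase signal from 100 µM tamoxifen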
Outline: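 Cells plated 5 hr at 37 °C, compound added, incubated 16 hr at 37 °C. Caspase-Glo 3/7 reagent followed, 20 min at room temperature, then luminescence read. Activation scored as signal increase; AC50 from Hill fit.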

[14] = Cellular Toxicity (caspase-3) Jurkat (AID 655); details: Jurkat caspase-3 activation, luminescence, DMSO = 0%, tamoxifen = 100%; at 92.2 µM (top of the series);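 note: cells exposed to compound for 16 h at 37 °C before reading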
Outline: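 Jurkat cells (5000/well) in complete medium exposed 16 h at 37 C; caspase-3/7 activity read by Caspase-Glo luminescence after 20 min at room temperature. Normalized to DMSO and 100 uM tamoxifen; AC50 from Hill fits.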

[15] = Cellular Toxicity (caspase-3) HUV-EC-C (AID 656)
Outline: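 HUV-EC-C cells (1000/well) in complete medium, compound-treated 16 h at 37 °C; caspase-3/7 activity read by Caspase-Glo 3/7 luminescence. Normalized to DMSO (basal) and 100 uM tamoxifen (100%); AC50 from Hill-equation concentration-response fits.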

[16] = Cellular Toxicity (caspase-3) SHSY5Y (AID 657)
Outline: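 SH-SY5Y human neuroblastoma cells, 1500/well, exposed to compound for 16 hours at 37 °C in complete medium. Caspase-3/7 activity read by Caspase-Glo luminescence after 1 hr at room temperature, normalized to DMSO and 10 uM staurosporine; AC50 from Hill fit.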

[17] = Cellular Toxicity (caspase-3) BJ (AID 658)
Outline: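 Readout: Caspase-Glo 3/7 luminescence increase in BJ cells after 16 hr treatment at 37 °C. Staurosporine and tamoxifen served as positive controls; AC50 values came from Hill modelling of data normalized to DMSO and 10 uM staurosporine.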

[18] = Cellular Toxicity (caspase-3) MRC-5 (AID 659)
Outline: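 Concentration-dependent caspase 3/7 activation is measured in human normal lung fibroblasts (MRC-5) following 16-hour treatment. AC50 values come from standard Hill-equation modeling of luminescence normalized to DMSO and 10 uM staurosporine.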

[19] = Cellular Toxicity (caspase-3) Mesangial (AID 660);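 note: cells exposed to compound for 16 h before the caspase read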
Outline: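 Mesangial cells, 1000/well, 5 h settle at 37 °C; compound 16 h, 37 °C; Caspase-Glo 3/7 reagent 20 min RT; luminescence. Norm.: DMSO = 0%, tamoxifen 100 uM = 100%. AC50, Hill fit.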

[20] = Cellular Toxicity (caspase-3) SK-N-SH (AID 661)
Outline: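 Human neuroblastoma SK-N-SH, 1500 cells/well, 5 hr pre-incubation, then compound 16 hr, 37 °C. Caspase-Glo 3/7 reagent, 1 hr RT, luminescence. Norm. to DMSO/10 uM staurosporine; Hill-fit AC50.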

[21] = Cellular Toxicity (caspase-3) H-4-II-E (AID 663);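 note: cells exposed to compound for 16 hr before readout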
Outline: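 Apoptosis induction is scored as increased luminescence from caspase 3/7 substrate cleavage in rat hepatoma H-4-II-E cells exposed to compound for 16 hr. Activity is scaled between DMSO and 100 uM tamoxifen.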

[22] = Cellular Toxicity (caspase-3) N2a (AID 665); details: N2a cells, luminescence, normalized: DMSO 0%, 10 µM staurosporine 100%; at 92.2 µM (top of the series);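 note: compound exposure lasted 16 h at 37 °C before readout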
Outline: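 N2a cells, 1500/well, 5 h settle at 37 °C; cpd 16 h, 37 °C; Caspase-Glo 3/7, 1 h RT; luminescence. Norm: DMSO = 0, 10 uM staurosporine = 100%. AC50, Hill fit.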

[23] = Cellular Toxicity (caspase-3) NIH 3T3 (AID 666);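 note: caspase signal read after 16 h compound exposure; 0% = DMSO basal and 100% = 100 µM tamoxifen stimulation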
Outline: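 Luminescence from aminoluciferin released by caspase-3/7 cleavage of a peptide substrate served as read-out. Mouse fibroblast NIH 3T3 cells were exposed to compounds over a concentration range for 16 hours, and AC50 values came from standard Hill modelling.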

CCCOC(=O)c1ccccc1C(=O)OCCC
inactive: Potency [1] > 92 µM | Potency [2] > 92 µM | Potency [3] > 92 µM | Potency [4] > 92 µM | Potency [5] > 92 µM | Potency [6] > 92 µM | activity change, negative = cytotoxicity [7] -15% | Potency [8] | Potency [9] | Potency [10] | activity change, negative = cytotoxicity [11] -1.75% | outcome [12] | outcome [13] | caspase-3 activation [14] -1.2% | outcome [15] | outcome [16] | outcome [17] | outcome [18] | outcome [19] | outcome [20] | outcome [21] | caspase-3 activation [22] 2.99% | outcome [23]
